# Several values for one entry are separate records, joined by “and”; a condition that tells them apart may be missing. Equal entries are not always repeated. Inconclusive results are not listed. A structure can be active in one record and inactive in another. Activity calls are given as the source filed them. Rule for the calls: active = hit-call score of the fitted dose curve at least 0.9, where 1 is the maximum; inconclusive = response in the unintended direction; inactive = score below 0.9.
# Molecular target: Peroxisome proliferator-activated receptor gamma (Homo sapiens) (UniProt P37231)
# Test: ATG_PPARg_TRANS: Attagene TRANS-FACTORIAL HepG2 Assay for human Peroxisome Proliferator-activated Receptor-gamma (PPARg) (AID 2283007)
# Procedure: ATG_TRANS is a cell-based, multiplexed-readout assay that uses HepG2, a human liver cell line, with measurements taken at 24 hours after chemical dosing in a 24-well plate.ATG_PPARg_TRANS is one of 30 assay component(s) measured or calculated from the ATG_TRANS assay. It is designed to make measurements of mRNA induction, a form of inducible reporter, as detected with fluorescence intensity signals by Reverse transcription polymerase chain reaction (RT-PCR) and Capillary electrophoresis technology.Data from the assay component ATG_PPARg_TRANS was analyzed into 1 assay endpoint. This assay endpoint, ATG_PPARg_TRANS, was analyzed in the positive analysis fitting direction relative to DMSO as the negative control and baseline of activity. Using a type of inducible reporter, measures of mRNA for gain-of-signal activity can be used to understand the reporter gene at the transcription factor-level as they relate to the gene PPARG. Furthermore, this assay endpoint can be referred to as a primary readout, because this assay has produced multiple assay endpoints where this one serves a reporter gene function. To generalize the intended target to other relatable targets, this assay endpoint is annotated to the nuclear receptor intended target family, where the subfamily is non-steroidal.
# Human liver HepG2 cells are transiently transfected with multiple reporter transcription units (MRTUs) in 6-well plates using FuGene 6 reagent (Roche; 3 ml FuGene/1 mg DNA). The MRTU constructs are regulated by a cis-regulating element (promoter). […] A major difference between the CIS and TRANS system is that in CIS activities of endogenous TFs are measured, whereas the TRANS assay evaluates changes in activities of exogenous, chimeric NR-Gal4 proteins. […] At the end of 24 hour incubation, total RNA was isolated using TriZol reagent (Invitrogen). The isolated RNA is then reverse-transcribed using oligo(dT) primer and Mo-MLV reverse transcriptase (Invitrogen) with DNAse I (Ambion) treatment for 30 min. The one-tenth of the produced cDNA was amplified by PCR using Taq DNA polymerase (Invitrogen) and two reporter sequence-specific primers. The PCR products were fluorescently labeled by primer extension with 6-arboxyfluorescein (6-FAM) 5'-labeled reporter sequence-specific primer (2 min at 95 C, 20 s at 68 C and 10 min at 72 C) and these products were digested with 5U of HpaI (New England Biolabs) for 2h at 37 C. The fragments were purified using Qiaquick PCR columns (Qiagen), analyzed on an ABI 3130xL genetic analyzer (Applied Biosystems) with peak positions identified by using a set of X-rhodamine (ROX)-labeled MapMarker1000 molecular weight standards (BioVentures). The raw capillary electrophoresis data was processed using Attagraph software (Attagene).
# Peroxisome proliferator-activated receptor gamma (Homo sapiens), sequence (P37231 whole entry, looked up): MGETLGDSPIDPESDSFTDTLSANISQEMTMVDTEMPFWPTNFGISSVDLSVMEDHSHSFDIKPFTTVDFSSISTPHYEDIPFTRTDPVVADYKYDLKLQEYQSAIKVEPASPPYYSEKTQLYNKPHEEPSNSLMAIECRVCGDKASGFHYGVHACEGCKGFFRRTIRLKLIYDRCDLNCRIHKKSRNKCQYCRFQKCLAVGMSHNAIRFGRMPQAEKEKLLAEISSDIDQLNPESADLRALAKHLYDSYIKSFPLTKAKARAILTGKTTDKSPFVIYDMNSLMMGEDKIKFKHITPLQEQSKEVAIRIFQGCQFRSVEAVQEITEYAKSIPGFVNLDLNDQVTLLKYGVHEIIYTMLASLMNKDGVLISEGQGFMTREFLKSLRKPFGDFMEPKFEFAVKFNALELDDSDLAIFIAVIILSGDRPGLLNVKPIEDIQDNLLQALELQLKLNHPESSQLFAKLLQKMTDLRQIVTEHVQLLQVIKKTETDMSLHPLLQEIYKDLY
SMILES,outcome,AC50
N#CC(CCc1ccc(Cl)cc1)(Cn1cncn1)c1ccccc1 (stereo not given),inactive,–
CC(Oc1ccc(Cl)cc1Cl)C(=O)O (stereo not given),–,39.1 µM (active)
CC1COC(Cn2cncn2)(c2ccc(Oc3ccc(Cl)cc3)cc2Cl)O1 (stereo not given),inactive,–
N#Cc1nn(-c2c(Cl)cc(C(F)(F)F)cc2Cl)c(N)c1S(=O)C(F)(F)F (stereo not given),inactive,44.5 µM (active)
OC(c1ccc(Cl)cc1)(c1cncnc1)c1ccccc1Cl (stereo not given),–,66.2 µM (active)
COc1ccc(C(c2ccc(OC)cc2)C(Cl)(Cl)Cl)cc1,inactive,–
CCc1nn(C)c(C(=O)NCc2ccc(C(C)(C)C)cc2)c1Cl,inactive,–
COP(=S)(OC)Oc1nc(Cl)c(Cl)cc1Cl,–,16 µM (active)
N#Cc1cc(Br)c(O)c(Br)c1,–,29.9 µM (active)
CC(C)Oc1cc(-n2nc(C(C)(C)C)oc2=O)c(Cl)cc1Cl,–,34.9 µM (active)
CS/C(C)=N/OC(=O)N(C)SN(C)C(=O)O/N=C(\C)SC,inactive,–
CCOC(=O)CC(SP(=S)(OC)OC)C(=O)OCC (stereo not given),–,14.2 µM (active) and 25.1 µM (active)
CCNc1nc(Cl)nc(NCC)n1,inactive,–
CO/C=C(/C(=O)OC)c1ccccc1Oc1cc(Oc2ccccc2C#N)ncn1,inactive,–
COP(N)(=O)SC (stereo not given),inactive,–
COc1nc(C)nc(NC(=O)NS(=O)(=O)c2ccccc2CCC(F)(F)F)n1,inactive,–
Cc1c(F)c(F)c(COC(=O)C2C(/C=C(\Cl)C(F)(F)F)C2(C)C)c(F)c1F (stereo not given),inactive,–
CCCC1COC(Cn2cncn2)(c2ccc(Cl)cc2Cl)O1 (stereo not given),inactive,–

SMILES,outcome,AC50
C#CCOS(=O)OC1CCCCC1Oc1ccc(C(C)(C)C)cc1 (stereo not given),inactive,–
CC(C)C1(C)N=C(c2nc3ccccc3cc2C(=O)O)NC1=O (stereo not given),inactive,–
C=CCC1=C(C)C(OC(=O)C2C(C=C(C)C)C2(C)C)CC1=O (stereo not given),–,18.3 µM (active) [middle of 6 runs]
CCNc1nc(Cl)nc(NC(C)C)n1,inactive,–
Oc1ccccc1-c1ccccc1,inactive,28.3 µM (active)
CCCN(CCC)c1c([N+](=O)[O-])cc(S(N)(=O)=O)cc1[N+](=O)[O-],inactive,–
CCOP(=S)(OCC)SCn1c(=O)oc2cc(Cl)ccc21,–,50 µM (active)
COC(=O)C(C)Oc1ccc(Oc2ccc(Cl)cc2Cl)cc1 (stereo not given),–,35.2 µM (active) and 20.8 µM (active) and 40 µM (active)
Cc1cc(Cl)ccc1OCC(=O)O,inactive,–
CON(C)C(=O)Nc1ccc(Cl)c(Cl)c1,inactive,42.1 µM (active)
COc1nc(C)nc(NC(=O)NS(=O)(=O)c2ccccc2Cl)n1,inactive,–
C=CC1(C)OC(=O)N(c2cc(Cl)cc(Cl)c2)C1=O (stereo not given),inactive,37.6 µM (active) and 65.6 µM (active)
CCCCOC(=O)c1ccccc1C(=O)OCCCC,inactive,44.9 µM (active) and 43.7 µM (active)
CNC(=S)S,inactive,–
COC(=O)N(OC)c1ccccc1COc1ccn(-c2ccc(Cl)cc2)n1,–,0.592 µM (active)
Fc1ccc(Oc2ccnc3cc(Cl)cc(Cl)c23)cc1,inactive,–
C=CCC1=C(C)[C@@H](OC(=O)[C@@H]2[C@@H](C=C(C)C)C2(C)C)CC1=O,–,9.45 µM (active)

# — PubChem BioAssay (EPA / NIEHS)
